According to PubChem BioAssay:

assay: yeast growth modulation, basal conditions, primary screen, YJM789 clinical isolate, OD600, 24 h (AID 1089);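 note: growth of clinical yeast isolate S. cerevisiae YJM 789 seeded 1000 cells per well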; details: S. cerevisiae YJM789 growth, higher = more signal, called active from +8 up or from −8 down
Note: test concentration not given here.

z-score, inactive:
CCCC[C@@H](O)C1=C(COc2ccccc2)C[C@H]2C(=O)N(Cc3ccccc3)C(=O)[C@H]2[C@H]1CO 0.298
O=C1OCCC/C=C\[C@H]2OC34C=CCN(c5ccc6ccccc6c5)C(=O)[C@H]3N(CCO)C(=O)[C@@H]4C12 (some centres undefined) 0.0709
COC(=O)c1c(CC[C@@H](CO)NC(=O)N[C@@H](C)Cn2cc(-c3ccccn3)nn2)oc(C(C)=O)c1C(=O)OC -0.441
CC(C)C[C@@H]1NC(=O)[C@@H]2C[C@H](C(=O)NCCCCCCN)[C@H](c3cccc(OCCO)c3)N2C1=O -0.148
[N-]=[N+]=Nc1ccccc1C[C@@]1(C(=O)N2CCOCC2)N=C(c2ccc(OCCCO)cc2)O[C@@H]1c1ccccc1 -1.41
CCOC(=O)C[C@H]1[C@H](OC(=O)c2cc3ccccc3oc2=O)[C@@H](NC(=O)CC(C)C)c2cc(OCCCO)ccc2N1C(=O)c1ccc2ccccc2n1 0.475
Cc1ccc(NN2C(C(O)c3c(F)cccc3Cl)C=CC3C(=O)N(C4CCCCC4)C(=O)C32)cc1 (centres undefined) -0.58
O=C1O[C@@H](c2ccccc2)[C@@H](c2ccccc2)N2[C@@H](c3ccc(OCCO)cc3)[C@]3(C(=O)Nc4ccc(C#CC5=CCCCC5)cc43)[C@@H](C(=O)NC[C@H](O)c3ccccc3)[C@H]12 1.99
CCCN1C(=O)[C@]2(Cc3ccccc31)N=C(c1ccc(OCCCO)cc1)O[C@@H]2c1ccccc1 -1.49
C[N+](C)(C)CCCCCCNC(=O)[C@@H]1C[C@@H]2C(=O)N3CCC[C@H]3C(=O)N2[C@@H]1c1ccc(O)cc1 -0.913
CCOC(=O)C[C@H]1[C@H](OC(=O)c2ccc(C(=O)c3ccccc3)cc2)[C@@H](NC(=O)CC(C)C)c2cc(OCCCO)ccc2N1C(=O)c1ccccc1 -0.327
CC1CC/C=C\[C@H]2OC34C=CCN(C(C)C)C(=O)[C@H]3N(CCO)C(=O)[C@@H]4C2C(=O)O1 (some centres undefined) 0.114
[N-]=[N+]=Nc1ccccc1C[C@]1(C(=O)N2CCOCC2)COC(c2ccc(OCCCO)cc2)=N1 -2.05
CCCCCCc1nc(Cc2cc(OC)c(OC)c(OC)c2)cc2c1[Si](C(C)C)(C(C)C)OC2 0.654

assay: fission yeast growth modulation, primary screen, strain 972, OD600, 24 h, no modulator (AID 1090);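 note: basal condition with compound alone and no growth modifier present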; details: S. pombe 972 growth, higher = more signal, called active from +8 up or from −8 down

z-score, inactive:
CO[C@H]1O[C@H](CO)[C@@H](OC(=O)Nc2ccc3c(c2)OCO3)[C@H](OC(=O)Nc2ccc3c(c2)OCO3)[C@@H]1OC(=O)Nc1ccc2c(c1)OCO2 1.37
CCCC1(C(=O)OC)C=C2C(=C(C)C(=O)C2C)CN1 (centres undefined) 0.883
CO[C@H]1O[C@H](CO)[C@@H](OC(=O)Nc2ccccc2)[C@H](OC(=O)c2cc3ccccc3[nH]2)[C@H]1OC(=O)c1cc2ccccc2[nH]1 -0.562
O=C1O[C@H](c2ccccc2)[C@H](c2ccccc2)N2[C@H]1[C@@H](C(=O)O)[C@]1(C(=O)Nc3ccc(C#CCCO)cc31)[C@H]2c1ccccc1OCCO -0.495
CCCCC[C@H]1OC[C@@]23C=C(Br)[C@@H](CC12)[C@@]1(CO1)C3=O (some centres undefined) -6.44
CCCCN1CC=CC23O[C@@H]4/C=C\CCC(C)OC(=O)C4[C@H]2C(=O)N(CCCO)[C@@H]3C1=O (some centres undefined) 0.772
CC[C@@H]1C=C(C(=O)O)[C@H](c2ccc(C#N)cc2)N1S(=O)(=O)c1ccc(C)cc1 -0.185
O=C1[C@H]2C=C(I)[C@H](C[C@@H]2OCCOCCO)[C@@]12CO2 -0.342
COCCOC(=O)N1C(=O)[C@@]2(c3cc(C#CC4=CCCCC4)ccc31)[C@H](C(=O)Nc1nc3ccccc3s1)[C@H]1C(=O)O[C@H](c3ccccc3)[C@H](c3ccccc3)N1[C@@H]2c1ccc(O)cc1 -0.663
COc1ccc([C@H]2OC[C@@H]3C[C@H](Cc4ccccc4)C(=O)N32)cc1 -2
NC(=O)NCC#Cc1ccc2c(c1)[C@]1(C(=O)N2)[C@H](c2ccccc2OCCO)N2[C@H](c3ccccc3)[C@H](c3ccccc3)OC(=O)[C@H]2[C@@H]1C(=O)O -0.602
CC1CC/C=C\[C@H]2OC34C=CCN(c5ccc(Cl)cc5)C(=O)[C@H]3N(C(C)CO)C(=O)[C@]4(C)C2C(=O)O1 (some centres undefined) -0.738
CCOC(=O)C1=C[C@@H](C(C)C)N(S(=O)(=O)c2ccc(C)cc2)[C@H]1c1ccc(C(F)(F)F)cc1 1.5
OCCCC1=CC(c2ccc(CN3CCCC3)cc2)N(Cc2cc3c(cc2Br)OCO3)CC1 (centres undefined) -1.35
CCCCCCCCCC(O)C1C=CC2C(=O)N(c3ccccc3)C(=O)C2N1Nc1cc(OC)c(OC)c(OC)c1 (centres undefined) 0.441
COCCCNC(=O)[C@@]1(CCC(=O)OC(C)(C)C)N=C(c2ccc(OCCCO)cc2)O[C@H]1c1ccccc1N=[N+]=[N-] 0.362
COc1cc(OC)c(C(O)C2C=CC3C(=O)N(Cc4ccccc4)C(=O)C3N2n2cnnc2)cc1Br (centres undefined) -1.73
C[N+](C)(C)CCCC[C@@H]1NC(=O)[C@@H]2C[C@H](C(=O)NCCCCCCN)[C@H](c3cccc(OCCO)c3)N2C1=O -4.23
O=C1C2C=CC(C(O)C3CC=CCC3)N(Nc3ccccc3)C2C(=O)N1c1ccccc1 (centres undefined) -0.428
C=CCNC(=O)[C@H]1[C@@H]2C(=O)O[C@@H](c3ccccc3)[C@@H](c3ccccc3)N2[C@@H](c2ccccc2OCCO)[C@]12C(=O)N(C(=O)OCCOC)c1ccc(C#CC3(O)CCCCCC3)cc12 -0.444
COCCOC(=O)N1C(=O)[C@@]2(c3cc(C#CC4=CCCCC4)ccc31)[C@H](c1ccccc1OCCO)N1[C@H](c3ccccc3)[C@H](c3ccccc3)OC(=O)[C@H]1[C@@H]2C(=O)NC[C@H](O)c1ccccc1 0.785
CCCC[C@@H](O)C1=C(COc2ccccc2)C[C@H]2C(=O)N(Cc3ccccc3)C(=O)[C@H]2[C@H]1CO -0.336
O=C1OCCC/C=C\[C@H]2OC34C=CCN(c5ccc6ccccc6c5)C(=O)[C@H]3N(CCO)C(=O)[C@@H]4C12 (some centres undefined) -0.224
COC(=O)c1c(CC[C@@H](CO)NC(=O)N[C@@H](C)Cn2cc(-c3ccccn3)nn2)oc(C(C)=O)c1C(=O)OC -0.705
CC(C)C[C@@H]1NC(=O)[C@@H]2C[C@H](C(=O)NCCCCCCN)[C@H](c3cccc(OCCO)c3)N2C1=O -0.114
[N-]=[N+]=Nc1ccccc1C[C@@]1(C(=O)N2CCOCC2)N=C(c2ccc(OCCCO)cc2)O[C@@H]1c1ccccc1 -2.77
CCOC(=O)C[C@H]1[C@H](OC(=O)c2cc3ccccc3oc2=O)[C@@H](NC(=O)CC(C)C)c2cc(OCCCO)ccc2N1C(=O)c1ccc2ccccc2n1 0.376
Cc1ccc(NN2C(C(O)c3c(F)cccc3Cl)C=CC3C(=O)N(C4CCCCC4)C(=O)C32)cc1 (centres undefined) -0.362
O=C1O[C@@H](c2ccccc2)[C@@H](c2ccccc2)N2[C@@H](c3ccc(OCCO)cc3)[C@]3(C(=O)Nc4ccc(C#CC5=CCCCC5)cc43)[C@@H](C(=O)NC[C@H](O)c3ccccc3)[C@H]12 2.17
CCCN1C(=O)[C@]2(Cc3ccccc31)N=C(c1ccc(OCCCO)cc1)O[C@@H]2c1ccccc1 -2.93
C[N+](C)(C)CCCCCCNC(=O)[C@@H]1C[C@@H]2C(=O)N3CCC[C@H]3C(=O)N2[C@@H]1c1ccc(O)cc1 0.214
CCOC(=O)C[C@H]1[C@H](OC(=O)c2ccc(C(=O)c3ccccc3)cc2)[C@@H](NC(=O)CC(C)C)c2cc(OCCCO)ccc2N1C(=O)c1ccccc1 -0.333
CC1CC/C=C\[C@H]2OC34C=CCN(C(C)C)C(=O)[C@H]3N(CCO)C(=O)[C@@H]4C2C(=O)O1 (some centres undefined) -0.486
[N-]=[N+]=Nc1ccccc1C[C@]1(C(=O)N2CCOCC2)COC(c2ccc(OCCCO)cc2)=N1 -5.79
CCCCCCc1nc(Cc2cc(OC)c(OC)c(OC)c2)cc2c1[Si](C(C)C)(C(C)C)OC2 -0.0595
